Data published in the supplement of paper PMC6555819.

Tests used:
Experiment in all cases: PBM binding z-score (relative to random genomic background probes); higher = stronger binding; sequences stand for … in GC…GCGATTGACAGCGTAGAATGAAGG
[1] = system: FXR:RXRa (NR concentration 270 nM, RXRa partner concentration 90 nM)
In short: (§1)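 Each nuclear receptor dimer, without ligand, was incubated for 1 h on custom Agilent 4×180K protein-binding microarrays. Binding was detected with antibodies against each partner (one per run), and scanned fluorescence was regression-normalized. The binding z-scores are referenced to random human genomic background probes.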

[2] = system: LXRa:RXRa (NR concentration 270 nM, RXRa partner concentration 90 nM)
In short: as §1

[3] = system: LXRa homodimer (NR concentration 270 nM)
In short: as §1

[4] = system: LXRb:RXRa (NR concentration 270 nM, RXRa partner concentration 90 nM)
In short: as §1

[5] = system: LXRb homodimer (NR concentration 270 nM)
In short: as §1

[6] = system: PPARa:RXRa (NR concentration 270 nM, RXRa partner concentration 90 nM)
In short: as §1

[7] = system: PPARg:RXRa (NR concentration 180 nM, RXRa partner concentration 90 nM)
In short: as §1

[8] = system: PPARg:RXRa 270nM:90nM, anti-RXR (NR concentration 270 nM, RXRa partner concentration 90 nM)
In short: as §1

[9] = system: PPARg:RXRa 30nM:10nM, anti-RXR (NR concentration 30 nM, RXRa partner concentration 10 nM)
In short: as §1

[10] = system: PPARg:RXRa 90nM:30nM, anti-RXR (NR concentration 90 nM, RXRa partner concentration 30 nM)
In short: as §1

[11] = system: PPARg:RXRa DBDmut IVT, anti-RXR (DBD mutation: RXRa K156A/R161A, NR concentration 270 nM, RXRa partner concentration 90 nM)
In short: as §1

[12] = system: PPARg:RXRa IVT, anti-PPARg (NR concentration 270 nM, RXRa partner concentration 90 nM)
In short: as §1

[13] = system: PPARg DBDmut:RXRa IVT, anti-PPARg (DBD mutation: PPARg1 K132A/R137A, NR concentration 270 nM, RXRa partner concentration 90 nM)
In short: as §1

[14] = system: PPARg DBDmut IVT, anti-PPARg (DBD mutation: PPARg1 K132A/R137A, NR concentration 270 nM)
In short: as §1

[15] = system: PPARg homodimer (NR concentration 180 nM)
In short: as §1

[16] = system: PXR:RXRa (NR concentration 270 nM, RXRa partner concentration 90 nM)
In short: as §1

[17] = system: PXR homodimer (NR concentration 270 nM)
In short: as §1

[18] = system: RARa:RXR (NR concentration 270 nM, RXRa partner concentration 90 nM)
In short: as §1

[19] = system: RARa homodimer (NR concentration 270 nM)
In short: as §1

[20] = system: RARb:RXRa (NR concentration 270 nM, RXRa partner concentration 90 nM)
In short: as §1

Sequence	PBM binding z-score [1]	PBM binding z-score [2]	PBM binding z-score [3]	PBM binding z-score [4]	PBM binding z-score [5]	PBM binding z-score [6]	PBM binding z-score [7]	PBM binding z-score [8]	PBM binding z-score [9]	PBM binding z-score [10]	PBM binding z-score [11]	PBM binding z-score [12]	PBM binding z-score [13]	PBM binding z-score [14]	PBM binding z-score [15]	PBM binding z-score [16]	PBM binding z-score [17]	PBM binding z-score [18]	PBM binding z-score [19]	PBM binding z-score [20]
TCATATAGCTAATACAGGTGAAAGTCGGCATCTA	0.322	0.835	0.0705	0.543	-0.0868	1.17	0.706	1.77	3.13	2.35	1.68	0.828	0.761	0.528	0.511	0.475	-0.0901	0.626	0.67	0.139
ATCTCTAGGTATAGATAGTTCAGTGAATGCAAAT	0.0439	0.281	0.536	0.328	0.404	0.225	0.685	0.289	0.345	0.323	-0.0574	0.416	1.48	1.36	0.546	0.877	0.855	0.453	0.807	0.415
ACTATTAGTTTAGACGAGGGCAACCGATAGGTTG	0.453	0.483	0.356	0.275	0.368	0.386	0.651	0.246	-0.0368	-0.045	0.00795	0.402	0.0772	1.14	0.811	1.29	0.902	1.26	1.02	1.25
TCTACTAGTTGATTAGGGCAACCGAAACAGCGGA	-0.0181	-0.4	-0.422	0.0832	-0.553	0.777	0.366	1.66	3.06	2.31	1.59	1.11	-0.0224	-0.068	-0.343	0.00114	-0.203	0.226	-0.458	0.694
TAGCCTAGGTCCTTGGGCCAGTATAGTACGCATC	-1.55	-1.18	-1.24	-1.1	-1.16	-1.2	-0.0575	-0.847	-0.771	-0.944	-1	-0.913	-2.61	-1.34	-2.22	-1.19	-1.2	-1.44	-2.43	-0.495
GGAACGAGGGCATTCGAGTTGCTAGCATGGCGAT	0.791	0.5	-0.577	-0.157	-0.675	0.953	0.443	0.479	-0.435	-0.173	2.56	2.02	-0.0761	-0.825	-0.911	2.3	-0.0583	0.598	-0.778	1.8
TGTCGAAGTTCAAAGGTAACGTAAGTATCCACAC	4.25	4.02	1.18	3.18	0.108	4.72	4.47	5.23	2.95	4.34	-0.721	2.09	0.265	0.298	1.53	4.12	1.65	4.17	0.485	3.61
TCTCGGAGGACACGAAATGTCAGAGCTCGACATC	0.755	0.358	-0.2	0.313	-0.55	0.168	0.208	1.09	2.37	1.62	1.31	-0.0738	0.273	-0.287	-0.365	-0.0137	-0.515	0.332	-0.679	1.56
CGAACTATGTCATCCAGGACAGTGAATACATTGA	0.102	-0.0297	0.258	0.236	0.0323	1.01	1.11	1.06	0.663	0.773	3.74	2.94	1.29	1.1	0.502	0.317	-0.051	0.733	0.52	0.805
TGGAGTAGGTTACCAATGGGGCATTCAGCTTTCT	-0.0639	1.5	-0.0874	1.12	0.179	1.61	1.8	2.14	0.743	1.59	4.44	4.65	0.93	1.38	1.1	0.359	-0.17	0.243	0.592	1.21
GCAGACAGGTGAAATGCAGGTAACTCAGGGTGGC	-0.157	0.0887	-0.625	-0.157	-0.898	1.23	0.71	0.196	-0.445	0.00263	1.43	1.14	-0.233	-1.24	-0.0768	-0.249	0.00173	0.324	-0.661	0.683
ACTAGCAGGCCAAGTTTGGGACACTCAAACAAAG	-0.139	-0.665	-0.588	-0.515	-0.807	-0.478	0.0502	-0.814	-0.775	-0.548	0.573	0.235	-0.681	-1.33	-0.893	-0.655	-0.694	-0.143	-0.864	0.366
ACTATTAGTTGAGACGAGCGCAACCGATAGGTTG	-0.41	-0.534	-0.214	-0.638	-0.159	-0.642	0.477	-0.52	-0.422	-0.414	-0.504	-0.34	0.343	0.844	-0.155	-0.542	0.00515	-0.474	-0.207	-0.278
ATCTCTAGGTATAAGTTCAGTGAATCCCGAGGAT	0.24	0.542	0.507	0.379	0.825	1.77	2.79	4.45	2.94	4.55	0.227	0.858	1.41	1.22	0.751	1.44	2.32	0.493	1.02	1.73
GATACAGGGTCAGCTAGACGCCAGAGTATGGAAA	4.79	2.3	-0.39	2.07	-0.431	4.71	3.71	3.1	0.594	1.97	0.771	2.21	0.485	0.334	1.15	1.76	0.0262	2.72	-0.118	3.9
